Among all 5,500 compounds or so, about 2,000 (36%) were called active. Another 18% or so got no clear call; they are omitted. No stated cut-off is given here; in the data, active means normalized growth mostly below about 0.91 (no sharp cut-off); inconclusive means no clear call, values can overlap the other calls; inactive means mostly above about 0.92. This is one part of the list.
Assay: chemical genetic growth profiling, strain panel (AID 1159580);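 further: tested at 20 µM; growth read once vehicle control cultures reached saturation at 30 °C; 1 = growth at the plate median or of vehicle wells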
Details: growth OD

Measured: normalized growth

CCC(=O)O[C@H]1[C@H](O[C@@H]2[C@@H](C)[C@H](O[C@H]3C[C@@](C)(OC)[C@@H](O)[C@H](C)O3)[C@@H](C)C(=O)O[C@H](CC)[C@@](C)(O)[C@H](O)[C@@H](C)C(=O)[C@H](C)C[C@@]2(C)O)O[C@H](C)C[C@@H]1N(C)C
inactive: S. cerevisiae deletion strains, locus YJR066W, strain TOR1, stronger effect = lower value 0.852 | S. cerevisiae deletion strains, locus YKL009W, strain mrt4, stronger effect = lower value 0.932 | S. cerevisiae deletion strains, locus YKL068W, stronger effect = lower value 1.04 | S. cerevisiae deletion strains, locus YKL085W, strain MDH1 (second series), stronger effect = lower value 1 | S. cerevisiae deletion strains, locus YKL085W, strain MDH1, stronger effect = lower value 1 | S. cerevisiae deletion strains, locus YKL160W, strain elf1, stronger effect = lower value 0.924 | S. cerevisiae deletion strains, locus YKL190W, strain CNB1, stronger effect = lower value 1.01 | S. cerevisiae deletion strains, locus YKR026C, strain gcn3, stronger effect = lower value 1.03 | S. cerevisiae deletion strains, locus YKR091W, strain srl3, stronger effect = lower value 1.02 | S. cerevisiae deletion strains, locus YLL026W, stronger effect = lower value 0.942 | S. cerevisiae deletion strains, locus YLL041C, strain sdh2, stronger effect = lower value 1 | S. cerevisiae deletion strains, locus YLR039C, strain RIC1, stronger effect = lower value 0.865 | S. cerevisiae deletion strains, locus YLR058C, strain SHM2, stronger effect = lower value 0.968 | S. cerevisiae deletion strains, locus YLR102C, strain apc9, stronger effect = lower value 1.01 | S. cerevisiae deletion strains, locus YLR113W, strain HOG1, stronger effect = lower value 1.02 | S. cerevisiae deletion strains, locus YLR262C, strain YPT6 (second series), stronger effect = lower value 1.03 | S. cerevisiae deletion strains, locus YLR262C, strain YPT6, stronger effect = lower value 0.882 | S. cerevisiae deletion strains, locus YLR268W, strain sec22, stronger effect = lower value 0.988 | S. cerevisiae deletion strains, locus YLR330W, strain CHS5, stronger effect = lower value 0.937 | S. cerevisiae deletion strains, locus YLR342W, strain FKS1 (second series), stronger effect = lower value 1.05 | S. cerevisiae deletion strains, locus YLR342W, strain FKS1, stronger effect = lower value 1.05 | S. cerevisiae deletion strains, locus YLR370C, strain arc18, stronger effect = lower value 1 | S. cerevisiae deletion strains, locus YLR371W, strain rom2, stronger effect = lower value 0.935 | S. cerevisiae deletion strains, locus YLR384C, strain iki3, stronger effect = lower value 1.02 | S. cerevisiae deletion strains, locus YML016C, strain PPZ1, stronger effect = lower value 1 | S. cerevisiae deletion strains, locus YML032C, strain rad52, stronger effect = lower value 0.946 | S. cerevisiae deletion strains, locus YML124C, strain tub3, stronger effect = lower value 1.02 | S. cerevisiae deletion strains, locus YMR058W, strain fet3, stronger effect = lower value 0.961 | S. cerevisiae deletion strains, locus YMR078C, strain ctf18, stronger effect = lower value 0.988 | S. cerevisiae deletion strains, locus YMR129W, stronger effect = lower value 1 | S. cerevisiae deletion strains, locus YMR223W, strain ubp8, stronger effect = lower value 0.982 | S. cerevisiae deletion strains, locus YMR231W, strain pep5, stronger effect = lower value 0.984 | S. cerevisiae deletion strains, locus YMR263W, strain SAP30, stronger effect = lower value 0.943 | S. cerevisiae deletion strains, locus YNL067W, strain RPL9B, stronger effect = lower value 0.948 | S. cerevisiae deletion strains, locus YNL128W, strain TEP1, stronger effect = lower value 0.985 | S. cerevisiae deletion strains, locus YNL183C, strain NPR1, stronger effect = lower value 0.857 | S. cerevisiae deletion strains, locus YNL209W, strain ssb2, stronger effect = lower value 0.992 | S. cerevisiae deletion strains, locus YNL250W, strain rad50, stronger effect = lower value 1.03 | S. cerevisiae deletion strains, locus YNL271C, strain bni1, stronger effect = lower value 1.01 | S. cerevisiae deletion strains, locus YNL298W, strain CLA4, stronger effect = lower value 0.952 | S. cerevisiae deletion strains, locus YNL322C, strain KRE1 (second series), stronger effect = lower value 0.943 | S. cerevisiae deletion strains, locus YNR049C, strain mso1, stronger effect = lower value 1.01 | S. cerevisiae deletion strains, locus YNR052C, strain pop2, stronger effect = lower value 1 | S. cerevisiae deletion strains, locus YOL006C, strain TOP1, stronger effect = lower value 0.689 | S. cerevisiae deletion strains, locus YOL012C, strain htz1 0.653 | S. cerevisiae deletion strains, locus YOL147C, strain pex11, stronger effect = lower value 0.977 | S. cerevisiae deletion strains, locus YOR061W, strain CKA2, stronger effect = lower value 1.01 | S. cerevisiae deletion strains, locus YOR069W, strain VPS5, stronger effect = lower value 1 | S. cerevisiae deletion strains, locus YOR070C, strain gyp1, stronger effect = lower value 0.93 | S. cerevisiae deletion strains, locus YOR080W, strain dia2, stronger effect = lower value 0.977 | S. cerevisiae deletion strains, locus YOR136W, strain idh2, stronger effect = lower value 0.978 | S. cerevisiae deletion strains, locus YOR144C, strain elg1, stronger effect = lower value 1.01 | S. cerevisiae deletion strains, locus YOR184W, strain ser1, stronger effect = lower value 0.936 | S. cerevisiae deletion strains, locus YOR231W, strain MKK1, stronger effect = lower value 0.879 | S. cerevisiae deletion strains, locus YOR265W, strain rbl2, stronger effect = lower value 0.982 | S. cerevisiae deletion strains, locus YOR316C, strain cot1, stronger effect = lower value 1.01 | S. cerevisiae deletion strains, locus YPL051W, strain arl3, stronger effect = lower value 0.921 | S. cerevisiae deletion strains, locus YPL055C, strain LGE1, stronger effect = lower value 0.894 | S. cerevisiae deletion strains, locus YPL106C, strain sse1, stronger effect = lower value 1.06 | S. cerevisiae deletion strains, locus YPL256C, strain CLN2, stronger effect = lower value 0.953 | S. cerevisiae deletion strains, locus YPR119W, strain clb2, stronger effect = lower value 1.02 | S. cerevisiae deletion strains, locus YPR141C, strain kar3, stronger effect = lower value 1.06 | S. cerevisiae deletion strains, locus YPR167C, strain met16, stronger effect = lower value 0.994 | S. cerevisiae deletion strains, strain wtn01, stronger effect = lower value 0.968 | S. cerevisiae strains, strain wild type, stronger effect = lower value 0.974
active: S. cerevisiae deletion strains, locus YKR001C, strain vps1, stronger effect = lower value 0.648 | S. cerevisiae deletion strains, locus YLL001W, strain dnm1, stronger effect = lower value 0.87 | S. cerevisiae deletion strains, locus YLR027C, strain aat2, stronger effect = lower value 0.893 | S. cerevisiae deletion strains, locus YLR221C, strain rsa3, stronger effect = lower value 0.796 | S. cerevisiae deletion strains, locus YLR258W, strain gsy2, stronger effect = lower value 0.902 | S. cerevisiae deletion strains, locus YLR320W, strain mms22, stronger effect = lower value 0.596 | S. cerevisiae deletion strains, locus YLR357W, strain rsc2, stronger effect = lower value 0.759 | S. cerevisiae deletion strains, locus YLR418C, strain cdc73, stronger effect = lower value 0.615 | S. cerevisiae deletion strains, locus YML120C, strain ndi1, stronger effect = lower value 0.905 | S. cerevisiae deletion strains, locus YMR125W, strain sto1, stronger effect = lower value 0.765 | S. cerevisiae deletion strains, locus YMR205C, strain PFK2, stronger effect = lower value 0.8 | S. cerevisiae deletion strains, locus YMR307W, strain GAS1, stronger effect = lower value 0.463 | S. cerevisiae deletion strains, locus YNL071W, strain lat1, stronger effect = lower value 0.309 | S. cerevisiae deletion strains, locus YNL233W, strain BNI4, stronger effect = lower value 0.853 | S. cerevisiae deletion strains, locus YNL248C, strain rpa49, stronger effect = lower value 0.776 | S. cerevisiae deletion strains, locus YNL307C, strain MCK1, stronger effect = lower value 0.4 | S. cerevisiae deletion strains, locus YOR001W, strain rrp6, stronger effect = lower value 0.861 | S. cerevisiae deletion strains, locus YOR083W, strain WHI5, stronger effect = lower value 0.829 | S. cerevisiae deletion strains, locus YOR106W, strain vam3, stronger effect = lower value 0.75 | S. cerevisiae deletion strains, locus YOR270C, strain vph1, stronger effect = lower value 0.3 | S. cerevisiae deletion strains, locus YOR290C, strain snf2, stronger effect = lower value 0.786 | S. cerevisiae deletion strains, locus YPL078C, strain atp4, stronger effect = lower value 0.635 | S. cerevisiae deletion strains, locus YPL240C, strain hsp82, stronger effect = lower value 0.904 | S. cerevisiae deletion strains, locus YPR163C, strain tif3, stronger effect = lower value 0.829

— PubChem BioAssay AID1159580 (chemical genetic matrix, 2015)
